Test results taken from the supplement of paper PMC8975748.
Counter-ions that a name gives are not always drawn. ± gives the standard deviation of the averaged measurements.

Assays:
[1] = system: Saccharomyces cerevisiae BY4741 SeMeCo community; test: mean cell size (pixel area) (pixels); higher = larger cells; conditions: 10 µM; 24 h; SM minimal medium
Procedure, shortened: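 Plates of 384 wells were acoustically predosed with drug at a final 10 µM in SM medium, and 70 µl of a Saccharomyces cerevisiae BY4741 preculture diluted from OD600 = 1.0 to OD600 = 0.3 was added for 24 h. The yeast formed a four-plasmid fluorescent community in which each plasmid complements one auxotrophy and carries a fluorescent marker. Fixed cells were imaged by automated confocal microscopy and analysed in Harmony for mean cell pixel area per well. Values are means of 3 replicates. Same SeMeCo high-content imaging drug screen: Selleck FDA-approved drugs at 10 µM, 24 h in SM medium, 384-well plates, 3 replicates.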

[2] = system: Saccharomyces cerevisiae BY4741 SeMeCo community; test: z-score of subpopulation abundance vs DMSO median, subpopulation auxotrophic for L; higher = larger share of this subpopulation than in DMSO controls; conditions: 10 µM; 24 h; SM minimal medium; subpopulation (auxotrophy): L
Procedure, shortened: (§1)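 Automated confocal microscopy of paraformaldehyde-fixed cells was used to follow a Saccharomyces cerevisiae BY4741 community carrying four plasmids, each restoring one auxotrophy and encoding a distinct fluorescent protein. The community was pre-grown overnight to OD600 1.0, diluted to 0.3, and added at 70 µl to 384-well plates acoustically predosed with library drugs (10 µM final) for 24 h of growth in minimal SM medium. Single-auxotroph fluorescent strains set thresholds and autofluorescence correction, and each subpopulation's abundance was scored as a z-score against the vehicle-well median.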

[3] = system: Saccharomyces cerevisiae BY4741 SeMeCo community; test: z-score of subpopulation abundance vs DMSO median, subpopulation auxotrophic for U; higher = larger share of this subpopulation than in DMSO controls; conditions: 10 µM; 24 h; SM minimal medium; subpopulation (auxotrophy): U
Procedure, shortened: as §1

[4] = system: Saccharomyces cerevisiae BY4741 SeMeCo community; test: z-score of subpopulation abundance vs DMSO median, subpopulation auxotrophic for H; higher = larger share of this subpopulation than in DMSO controls; conditions: 10 µM; 24 h; SM minimal medium; subpopulation (auxotrophy): H
Procedure, shortened: as §1

[5] = system: Saccharomyces cerevisiae BY4741 SeMeCo community; test: z-score of subpopulation abundance vs DMSO median, subpopulation auxotrophic for LU; higher = larger share of this subpopulation than in DMSO controls; conditions: 10 µM; 24 h; SM minimal medium; subpopulation (auxotrophy): LU
Procedure, shortened: as §1

[6] = system: Saccharomyces cerevisiae BY4741 SeMeCo community; test: z-score of subpopulation abundance vs DMSO median, subpopulation auxotrophic for LM; higher = larger share of this subpopulation than in DMSO controls; conditions: 10 µM; 24 h; SM minimal medium; subpopulation (auxotrophy): LM
Procedure, shortened: as §1

[7] = system: Saccharomyces cerevisiae BY4741 SeMeCo community; test: z-score of subpopulation abundance vs DMSO median, subpopulation auxotrophic for HM; higher = larger share of this subpopulation than in DMSO controls; conditions: 10 µM; 24 h; SM minimal medium; subpopulation (auxotrophy): HM
Procedure, shortened: as §1

[8] = system: Saccharomyces cerevisiae BY4741 SeMeCo community; test: z-score of subpopulation abundance vs DMSO median, subpopulation auxotrophic for HU; higher = larger share of this subpopulation than in DMSO controls; conditions: 10 µM; 24 h; SM minimal medium; subpopulation (auxotrophy): HU
Procedure, shortened: as §1

[9] = system: Saccharomyces cerevisiae BY4741 SeMeCo community; test: z-score of subpopulation abundance vs DMSO median, subpopulation auxotrophic for UM; higher = larger share of this subpopulation than in DMSO controls; conditions: 10 µM; 24 h; SM minimal medium; subpopulation (auxotrophy): UM
Procedure, shortened: as §1

[10] = system: Saccharomyces cerevisiae BY4741 SeMeCo community; test: z-score of subpopulation abundance vs DMSO median, subpopulation auxotrophic for HL; higher = larger share of this subpopulation than in DMSO controls; conditions: 10 µM; 24 h; SM minimal medium; subpopulation (auxotrophy): HL
Procedure, shortened: as §1

[11] = system: Saccharomyces cerevisiae BY4741 SeMeCo community; test: z-score of subpopulation abundance vs DMSO median, subpopulation auxotrophic for HLU; higher = larger share of this subpopulation than in DMSO controls; conditions: 10 µM; 24 h; SM minimal medium; subpopulation (auxotrophy): HLU
Procedure, shortened: as §1

[12] = system: Saccharomyces cerevisiae BY4741 SeMeCo community; test: z-score of subpopulation abundance vs DMSO median, subpopulation auxotrophic for HLM; higher = larger share of this subpopulation than in DMSO controls; conditions: 10 µM; 24 h; SM minimal medium; subpopulation (auxotrophy): HLM
Procedure, shortened: as §1

[13] = system: Saccharomyces cerevisiae BY4741 SeMeCo community; test: z-score of subpopulation abundance vs DMSO median, subpopulation auxotrophic for HUM; higher = larger share of this subpopulation than in DMSO controls; conditions: 10 µM; 24 h; SM minimal medium; subpopulation (auxotrophy): HUM
Procedure, shortened: as §1

[14] = system: Saccharomyces cerevisiae BY4741 SeMeCo community; test: z-score of subpopulation abundance vs DMSO median, subpopulation auxotrophic for LUM; higher = larger share of this subpopulation than in DMSO controls; conditions: 10 µM; 24 h; SM minimal medium; subpopulation (auxotrophy): LUM
Procedure, shortened: as §1

[15] = system: Saccharomyces cerevisiae BY4741 SeMeCo community; test: z-score of subpopulation abundance vs DMSO median, subpopulation auxotrophic for HLUM; higher = larger share of this subpopulation than in DMSO controls; conditions: 10 µM; 24 h; SM minimal medium; subpopulation (auxotrophy): HLUM
Procedure, shortened: as §1

[16] = system: Saccharomyces cerevisiae BY4741 SeMeCo community; test: z-score of prototroph abundance vs DMSO median; higher = larger share of this subpopulation than in DMSO controls; conditions: 10 µM; 24 h; SM minimal medium; subpopulation (auxotrophy): Prototroph
Procedure, shortened: as §1

| Structure (SMILES) | mean cell size [1] | z-score of subpopulation abundance [2] | z-score of subpopulation abundance [3] | z-score of subpopulation abundance [4] | z-score of subpopulation abundance [5] | z-score of subpopulation abundance [6] | z-score of subpopulation abundance [7] | z-score of subpopulation abundance [8] | z-score of subpopulation abundance [9] | z-score of subpopulation abundance [10] | z-score of subpopulation abundance [11] | z-score of subpopulation abundance [12] | z-score of subpopulation abundance [13] | z-score of subpopulation abundance [14] | z-score of subpopulation abundance [15] | z-score of prototroph abundance [16] |
| --- | --- | --- | --- | --- | --- | --- | --- | --- | --- | --- | --- | --- | --- | --- | --- | --- |
| Cc1nc2n(c(=O)c1CCN1CCC(c3noc4cc(F)ccc34)CC1)CCCC2 [Risperidone] | 12.3 ± 0.18 | -0.44 | 0.56 | 0.92 | 0.52 | 0.47 | 0.48 | 0.99 | 0.87 | 0.49 | 0.19 | 0.11 | 1.02 | 0.14 | -0.21 |  |
| CN1CCN(c2cc3c(cc2F)c(=O)c(C(=O)O)cn3-c2ccc(F)cc2)CC1 [Difloxacin hydrochloride] | 12.1 ± 0.29 | -0.28 | -0.57 | -2.54 | -0.13 | -0.31 | -0.76 |  | -0.52 | -1.38 | -0.55 | -0.2 | -0.72 | -0.26 | 0.23 |  |
| O=C(O)CCC(=O)OC[C@@H](NC(=O)C(Cl)Cl)[C@H](O)c1ccc([N+](=O)[O-])cc1 [Chloramphenicol sodium succinate] | 12.13 ± 0.03 | 2.27 |  | 0.42 | 0.45 | 1.25 | 0.94 | -1.04 | -0.25 | 1.46 | 1.48 | 0.81 | 0.13 | 1.21 | 0.88 | -0.62 |
| Cc1ccc(Sc2ccccc2N2CCNCC2)c(C)c1 | 12.22 ± 0.086 | -0.27 | -0.43 |  | -0.09 | -0.55 |  |  | -0.97 | -0.11 | 0.19 | -0.35 | -0.46 | -0.73 | -0.16 | 0.66 |
| N#Cc1ccc2[nH]cc(CCCCN3CCN(c4ccc5oc(C(N)=O)cc5c4)CC3)c2c1 [Vilazodone] | 12.2 ± 0.28 | 0.06 | -0.66 | 0 | -0.57 |  | -0.16 | -0.93 | -0.2 | -0.17 | 0.77 | 0.08 | -0.53 |  | 0.53 |  |
| COc1cc2c(cc1OC)C(=O)C(CC1CCN(Cc3ccccc3)CC1)C2 (stereo not drawn) [Donepezil] | 12.14 ± 0.068 | 0.86 |  | -0.21 | 0.06 | 0.51 | 0.52 | -0.92 | -0.49 | 0.47 | -0.33 | -0.14 | -0.13 | 0.47 | 0.22 |  |
| Cc1cc(O)c(C(=O)N[C@@H](C(=O)N[C@@H]2C(=O)N3C(C(=O)O)=C(CSc4nnnn4C)CS[C@H]23)c2ccc(O)cc2)cn1 [Cefpiramide sodium] | 12.3 ± 0.13 | -0.92 | 0.61 | -0.05 | -0.12 | -0.42 | 0.57 | 0.5 | 0.29 | 0.18 | 0.16 | -0.6 | -0.35 | -0.42 | -0.55 |  |
| O=C(Nc1cccc(C2=NCCN2)c1)Nc1cccc(C2=NCCN2)c1 [Imidocarb dipropionate] | 12.1 ± 0.27 | -0.04 |  | -0.78 | 0.44 | -0.28 | -0.79 |  | -0.26 |  | 0.17 | -0.49 | -0.49 | -0.67 | 0.13 | 0.72 |
| O=C(Nc1ccc(Oc2ccc(Cl)cc2)c(Cl)c1)c1cc(I)cc(I)c1O [Rafoxanide] | 12.2 ± 0.19 | 1.02 | -1.44 | 1.91 | -0.7 | 0.2 | 0.8 |  | -0.89 | 1.29 | -0.3 | 0.01 | 0.54 | -0.08 | 0.01 | 0.24 |
| N#Cc1ccc(Oc2ccc3c(c2)COB3O)cc1 [Crisaborole (AN2728)] | 12.3 ± 0.19 | 2.57 | 0.49 | 7.63 | 4.21 | 2.61 | 0.93 | 3.15 | -0.21 | 5.69 | 6.18 | 3.78 | 1.2 | 3.54 |  | -3.53 |
| COC(=O)C1=C(C)NC(C)=C(C(=O)OC(C)(C)CN(C)CCC(c2ccccc2)c2ccccc2)C1c1cccc([N+](=O)[O-])c1 (stereo not drawn) [Lercanidipine hydrochloride] | 12.3 ± 0.19 | 1.4 | -1.5 | 2.45 | -0.32 | 1.89 | 2.19 | -0.84 |  |  | 0.32 | 0.74 | 0.37 | 0.24 | -0.22 | -0.42 |
| COc1cccc2c1C(=O)c1c(O)c3c(c(O)c1C2=O)C[C@@](O)(C(=O)CO)C[C@@H]3O[C@H]1C[C@H](N)[C@@H](O)[C@H](C)O1 [Epirubicin HCl] |  | 1.16 | 1.23 | 1.56 | 2.53 | -0.38 | -3.22 | 3.44 | -0.97 |  | 2.87 | 0.2 | 0.3 | 2.67 | 4.48 | -0.14 |
| CC(=O)OCC1=C(C(=O)O)N2C(=O)[C@@H](NC(=O)CSc3ccncc3)[C@H]2SC1 [Cephapirin Benzathine] | 12.7 ± 0.17 | -0.54 | 1.05 | 1.45 | 0.44 |  | 0.66 | 1.01 | -0.24 | 0.48 | 0.25 | 0.47 | 0.27 |  | -0.55 | -0.46 |
| CC(=O)[C@H]1CC[C@H]2[C@@H]3CCC4=CC(=O)CC[C@]4(C)[C@H]3CC[C@]12C [Progesterone] | 12.5 ± 0.23 | -1.51 |  | -1.35 | -1.24 | -0.71 | -0.71 | -0.6 | 0.01 | -0.85 | -1.13 | -0.24 | -0.62 | -0.61 | -1 | 0.96 |
| COc1ccc(Cc2cnc(N)nc2N)cc1OC [Diaveridine] |  | -0.53 | -0.37 | -0.11 | -0.41 | -0.01 | -0.29 | -0.25 |  | -0.33 | 0.14 | -0.26 | 0.18 | -0.41 | 0.06 | 0.22 |
